Measurements from PubChem BioAssay.
The source made the active and inactive calls.

assay: optical density change of DRC41 E. coli – strain DRC41, OD650, 24 h, E. coli filamentation project, primary screen (AID 1093);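 further: MC1000 strain lacking acrAB efflux and sulA so SOS filamentation is blocked; test concentration not given here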; conditions: E. coli DRC41 growth, higher = more signal, called active from +8 up or from −8 down

z-score, inactive:
CCCNC(=O)[C@@]1(Sc2ccc(C)cc2)CC(=O)N(Cc2ccccc2Cl)[C@@H]1c1ccc(CO)cc1 0.298
C[C@H]1COC(=O)[C@H](Cc2ccccc2)NC(=O)[C@@H](C)COC(=O)[C@H](Cc2ccccc2)NC1=O -0.208
CC(C)N1CC=CC23O[C@@H]4/C=C\CCCOC(=O)C4[C@H]2C(=O)N(CCO)[C@@H]3C1=O (stereo partly specified) 3.25
COC(=O)[C@@]1(Cc2ccc(OC)cc2)[C@H]2c3cc(C(=O)N(C)C)n(CCc4ccc(OC)c(Br)c4)c3C[C@H]2CN1C(=O)c1ccccc1 -0.76
COCCOC(=O)N1C(=O)[C@@]2(c3cc(C#CCCO)ccc31)[C@H](c1ccc(O)cc1)N1[C@H](c3ccccc3)[C@H](c3ccccc3)OC(=O)[C@H]1[C@@H]2C(=O)Nc1nc2ccccc2s1 1.74
C=CC[C@]1(C(=O)N2CCCCC2)N=C(c2ccc(OCCCO)cc2)O[C@H]1c1ccccc1N=[N+]=[N-] 0.208
CCCC=C(CCC)[C@@H](NS(=O)(=O)c1cccc(C(F)(F)F)c1)c1ccc(C(=O)OC)cc1 -0.228
COc1ccc([Si](C)(C)[C@@H]2[C@@H](CC(=O)N(CCO)Cc3ccccc3)O[C@]3(C(=O)N(Cc4cccc(N5CCC5=O)c4)c4ccccc43)[C@H]2C)cc1 1.48
COc1cc([C@@H]2N[C@H](C(=O)O)Cc3c2[nH]c2ccccc32)cc(OC)c1OC 0.233
COCC(=C=CC[C@H](O)c1ccc(OCCO)cc1)C[C@H](O)c1ccccn1 1.06
COCCOC(=O)N1C(=O)[C@@]2(c3cc(C#CC4(O)CCCCCC4)ccc31)[C@H](C(=O)N1CCCCCCC1)[C@H]1C(=O)O[C@H](c3ccccc3)[C@H](c3ccccc3)N1[C@@H]2c1ccc(O)cc1 2.34
C=CCC(OC(C)=O)[C@@H]1[C@@H](N(Cc2cc3ccccc3o2)C(=O)c2ccc(C)cc2)c2cc(OCCCO)ccc2N1C(=O)c1ccc2ccccc2n1 (stereo partly specified) 2.74
C=C(COC)C(=O)CC[C@H](OC(=O)c1ccccc1-c1ccccc1C(=O)O)c1cccc(OCCO)c1 0.573
CC(C)[Si](OCC[C@H]1O[C@]2(C(=O)N(Cc3ccccc3)c3ccccc32)[C@@H](C)[C@@H]1[Si](C)(C)O)(C(C)C)C(C)C 1.05
CO[C@H]1COC(=O)CC=C[C@H](C)[C@@H](OC)COC(=O)CC=C[C@@H]1C 0.898
COCCOC(=O)N1C(=O)[C@@]2(c3cc(C#CC4=CCCCC4)ccc31)[C@H](C(=O)NC[C@H](O)c1ccccc1)[C@H]1C(=O)O[C@H](c3ccccc3)[C@H](c3ccccc3)N1[C@@H]2c1ccccc1OCCO -0.0963
COc1cc2c(cc1OC)CN(C(=O)[C@H]1[C@@H]3C(=O)O[C@@H](c4ccccc4)[C@@H](c4ccccc4)N3[C@@H](c3ccc(O)cc3)[C@]13C(=O)Nc1ccc(C#CC4(O)CCCCCC4)cc13)CC2 0.206
CN(C)C(=O)[C@@]1(Cc2ccccc2N=[N+]=[N-])N=C(c2ccc(OCCCO)cc2)O[C@H]1c1ccccc1CN=[N+]=[N-] 0.859
CO[C@H]1COC(=O)[C@@H](C)COC(=O)[C@H](Cc2ccccc2)NC(=O)CC=C[C@H]1C 0.331
CC(=O)NCCCC[C@@H]1NC(=O)[C@H]2C[C@@H](C(=O)NCCCCCCN(C)C)[C@@H](c3cccc(OCCO)c3)N2C1=O 0.0161
C=CCC(OC(C)=O)[C@@H]1[C@@H](N(Cc2ccc(-c3ccccc3)cc2)C(=O)c2ccc(-c3ccccc3)cc2)c2cc(OCCCO)ccc2N1C(=O)Cc1ccc(OC)cc1 (stereo partly specified) -0.685
COCCCNC(=O)[C@@H]1c2ccccc2C(=O)N(CC23CC4CC(CC(C4)C2)C3)[C@H]1c1ccc(CO)cc1 -0.494
C=CCN1C(=O)[C@]2(O[C@H](CCn3cc(CCO)nn3)[C@@H]([Si](C)(C)c3ccc(OC)cc3)[C@@H]2C)c2cc(NC(=O)c3ccc(OC)cc3)ccc21 1.94
C=C(CCCC)/C(=C/C[C@@H](OC(=O)c1ccncc1)c1ccc(CO)o1)c1cnc2ccccc2c1 1.25
COC(=O)Cn1c(C(=O)N2CCCC2)cc2c1C[C@H]1CN(C(=O)c3ccccc3)[C@@](Cc3ccc(OC)cc3)(C(=O)OC)[C@@H]21 -0.485
C=C(CCCC)C(=O)CC[C@@H](OC(C)=O)c1ccccc1OCCO 0.682
CCOC(=O)C[C@H]1[C@H](OC(=O)c2cc3ccccc3oc2=O)[C@@H](NC(=O)C2CCCCC2)c2cc(OCCCO)ccc2N1C(=O)c1ccc2ccccc2n1 -0.865
COC(=O)C(CC#Cc1ccc2c(c1)[C@]1(C(=O)N2)[C@H](C(=O)N2CCCCCCC2)[C@H]2C(=O)O[C@H](c3ccccc3)[C@H](c3ccccc3)N2[C@@H]1c1ccc(O)cc1)C(=O)OC 0.904
C=C[C@H](OC)[C@@H](OC(=O)Nc1ccc(SC)cc1)c1ccc(O)c(F)c1 1.48
O=C1O[C@@H](c2ccccc2)[C@@H](c2ccccc2)N2[C@@H](c3ccc(OCCO)cc3)[C@]3(C(=O)Nc4ccc(C#CCCO)cc43)[C@@H](C(=O)N3CCN(c4ncccn4)CC3)[C@H]12 1.14
C=CCC(OC(C)=O)[C@@H]1[C@@H](N(Cc2cccc3ccccc23)C(=O)Cc2ccc(F)cc2)c2cc(OCCCO)ccc2N1C(=O)Cc1ccc2ccccc2c1 (stereo partly specified) 0.348
O=C1O[C@@H](c2ccccc2)[C@@H](c2ccccc2)N2[C@@H](c3ccc(O)cc3)[C@]3(C(=O)Nc4ccc(C#CC5(O)CCCCCC5)cc43)[C@@H](C(=O)Nc3nc4ccccc4s3)[C@H]12 2.03
C#CCCCON=C1C[C@@H](O)[C@@H](O)[C@@H]2[C@@H]3C(=O)N(Cc4ccc5c(c4)OCO5)C(=O)[C@@H]3CC[C@@H]12 0.105
O=C1O[C@H](c2ccccc2)[C@H](c2ccccc2)N2[C@H]1[C@@H](C(=O)NC[C@H](O)c1ccccc1)[C@]1(C(=O)Nc3ccc(C#CC4(O)CCCCCC4)cc31)[C@H]2c1ccc(OCCO)cc1 3.35
CCOC(=O)C1=C[C@@H](c2ccccc2)N(S(=O)(=O)c2ccc(C)cc2)[C@H]1c1ccc(F)cc1 -0.382
O=[N+]([O-])c1ccc(C[n+]2ccc3ccc(O)cc3c2)o1 -2.03
